Pf growth 48h: P. falciparum growth inhibition at 48 hours (one generation) | P. falciparum luciferase growth in erythrocytes, 48 h | hit rate 5.9% among 310,000 | Potency, µM (series often up to 28.7 µM), without a hit: at the highest dose activity change, negative = inhibition, most hits filed as inhibitors; further: on the % scale 0 is the no-effect control and ±100 the full control effect
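Growth was read as firefly luciferase luminescence after a 48 h, 37 C, 5% CO2 exposure of compounds to reporter-bearing P. falciparum cultures (0.1% parasitemia, 2% hematocrit final) in Albumax-supplemented RPMI 1640.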
NS1 inh: inhibitors of influenza NS1 protein function | Potency, µM (series often up to 46.1 µM), for inactives: at the top dose activity, positive = more growth | hit rate 0.4% among 270,000 | AID 2326; calls by dose curve; further: actives are rising curves; nearly all actives have a fitted effect of over 50% in size
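S. cerevisiae expressing influenza A NS1, grown in glucose, washed, then diluted 1:100 into pH 6.0 -URA galactose medium with 23 nl compound. Growth recovery read as OD600; NS1-free strain serves as control.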
AMA1-RON2 inh: disrupts binding of P. falciparum AMA1 to RON2; AlphaScreen AMA1-biotinylated RON2 peptide binding; Potency, µM (highest dose often 58.2 µM), for inactives: top-dose activity change, negative = inhibition, actives largely listed as inhibitors; hit rate 0.2% among 360,000; AID 720542;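 further: 0% = vehicle wells and -100% = peptide control; nearly all actives have a fitted effect of over 45% in size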
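AMA1 (3D7) with his tag at 25 nM final met compounds first, then biotinylated RON2 peptide at 25 nM; detection used donor plus acceptor beads, 10 µg/mL apiece, read by AlphaScreen after 30 min at room temperature.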
Pf growth 96h: P. falciparum growth inhibition at 96 hour, primary screen for plastid delayed-death inhibitors. Potency, µM (series often up to 28.7 µM), without a hit: top-dose activity change, negative = inhibition, actives largely listed as inhibitors. P. falciparum luciferase reporter growth, 96 h. hit rate 6.9% among 320,000. AID 504834; further: on the % scale 0 is the no-effect control and ±100 the full control effect
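Readout is luminescence from an integrated firefly luciferase in P. falciparum. Red cells, 2% hematocrit and 0.05% parasitemia final, were cultured with compound through two parasite generations (96 hours) at 37 C, 5% CO2.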
Sm TGR inh: inhibitors of Schistosoma mansoni thioredoxin glutathione reductase; Q962Y6; purified TGR, DTNB reduction, TNB absorbance 405 nm; Potency, µM (titrated, usually from 114 µM), without a hit: at the top dose activity change, negative = inhibition, actives largely listed as inhibitors; hit rate 3% among 360,000; AID 485364; further: on the % scale 0 is the no-effect control and ±100 the full control effect; nearly all actives have a fitted effect of over 60% in size
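TGR 20 nM + NADPH 100 uM (dispensed conc.), cpd preinc 15 min RT; start with NADPH (500 uM addition) then DTNB (15 mM addition). Kinetic TNB absorbance, 405 nm filter. Four-parameter Hill fit across titration.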
* = called active by the depositor; ? = inconclusive; · = no result shown; [ ] = dose if it differs, or a comment. Shown are actives, neighbours in structure and some others; about 11% of the full set was active somewhere. Unless noted, the call rests on the fitted dose curve; in most records, active means well fitted curve in the direction sought with a large enough effect; inconclusive means small, poorly fitted or top-dose-only effect, or another doubt; inactive means no such curve, though single readings can be large; an effect the other way counts as inactive or inconclusive. Potency means the concentration at half of the fitted maximal effect.

SMILES	Pf growth 48h	NS1 inh	AMA1-RON2 inh	Pf growth 96h	Sm TGR inh
COc1ccc(OCCC(=O)Nc2cc(C)on2)cc1	-7%	-4%	-8%	·	40µM*
CCCCN(C(=O)CCOc1ccc(OCC)cc1)c1c(N)n(Cc2ccccc2)c(=O)[nH]c1=O	·	·	-13%	·	·
COc1ccccc1-n1cc(C(=O)c2cc(Cl)ccc2O)cc(C#N)c1=O	?	·	0%	?	-13%
O=C(NC(=S)Nc1sc2c(c1C(=O)O)CCCC2)c1ccccc1	43%	-39%	57%	0%	60%
COc1cccc(O)c1CN1CCCC(C(=O)c2ccccc2SC)C1 (stereo not given)	?	-2%	-5%	0%	-4%
CC1CCC2(CC1)SCC(=O)N2c1ccc(F)cc1 (stereo not given)	29%	3%	-13%	11%	1%
O=C(c1ccc(Cn2c(=S)[nH]c3ccc(N4CCOCC4)cc3c2=O)cc1)N1CCN(c2ccc(F)cc2)CC1	?	·	35%	?	3%
COCCCN1CN=C(NS(=O)(=O)c2ccc(NC(C)=O)cc2)NC1	·	·	·	·	2%
Cc1ccc(S(=O)(=O)n2ccc(OC(=O)c3cccs3)n2)cc1	53%	-9%	0%	77%	6.3µM*
CC(=O)Nc1ccc(S(=O)(=O)N2CCC(c3nc4ccccc4[nH]3)CC2)cc1	8.3µM*	-5%	-11%	·	4%
CCCC(=O)Nc1nc2c(s1)CC(C(C)(C)C)CC2 (stereo not given)	·	·	·	·	-2%
CN(C)c1cc[n+](/C(C(=S)Nc2ccc(SC(F)F)cc2)=C(/[O-])c2ccccc2)cc1	4.7µM*	·	-2%	2.1µM*	48%
CCc1ccc(-c2cc(C)no2)cc1S(=O)(=O)Nc1ccc(Cl)cc1	·	·	·	·	3%
Cc1cc(C)cc(OCCOc2cccc(C=C3C(=O)NC(=O)NC3=O)c2)c1	26%	-21%	13%	38%	32µM*
CCOc1cc(N2CCOCC2)c(OCC)cc1NC(=O)c1ccc(F)c(S(=O)(=O)N2CCOCC2)c1	1%	·	8%	20%	8%
Cc1cc(C)c(/C=N/n2c(C)cc(C)c(C#N)c2=O)c(C)c1	?	-12%	-2%	10µM*	9%
COC(=O)CCS(=O)(=O)c1nc(-c2ccccc2)cc(C(F)(F)F)n1	2%	-228%	-6%	·	8.9µM*
O=S(=O)(Cc1nnnn1-c1ccccc1)c1ccc(F)cc1	0%	18%	-4%	-9%	-1%
CCc1nc2ccc(Br)cc2c(=O)n1-c1ccccc1C(F)(F)F	·	·	-16%	·	·
O=C(NC1CCCCCC1)c1ccc([N+](=O)[O-])s1	?	·	-2%	9.3µM*	-4%
COc1ccc(/C=C2\COc3ccccc3C2=O)c(OC)c1	?	-31%	-15%	9.3µM*	-27%
CCNc1nc(CC)nc2c1oc1ccccc12	0%	-56%	4%	?	1%
CC1CN(C)C(C)C/C1=N\Oc1ccc([N+](=O)[O-])cc1 (stereo not given)	20%	-1%	-12%	1µM*	11%
O=C1CN(C(=S)NC(=O)c2ccccc2[N+](=O)[O-])CCN1	6%	4%	21%	7.4µM*	0%
CC(C)(CO)NCc1c(OCc2ccc(Cl)cc2)ccc2ccccc12	?	-24%	0%	4.1µM*	-4%
SMILES	Pf growth 48h	NS1 inh	AMA1-RON2 inh	Pf growth 96h	Sm TGR inh
CC(=O)[C@H]1CC[C@@H](c2ccccc2)N(S(=O)(=O)c2ccc(C)cc2)C1	·	·	6%	·	·
O=S(=O)(Nc1ccc(O)cc1)c1cccc2cccnc12	·	?	-2%	7%	6%
C=C(C)CSc1nc2sc3c(c2c(=O)n1-c1ccc(OC)cc1)CCN(C)C3	1.9µM*	1%	13%	1µM*	-14%
S=C(NCc1ccc(Cl)cc1)Nc1ccncc1	13µM*	-2%	-15%	0%	35µM*
O=C(c1ccc(Cl)cc1)N1CCC(C(=O)N2CCN(c3ncccn3)CC2)CC1	?	·	22%	?	-10%
COc1cccc(Nc2nnc(Cc3cccnc3)c3ccccc23)c1	-22%	3%	0%	?	3%
COC(=O)[C@]1(C)N[C@H](CN(C)S(=O)(=O)c2ccc(OC(F)(F)F)cc2)[C@@H]2C(=O)N(Cc3ccccc3)C(=O)[C@@H]21	·	·	0%	·	·
COc1ccccc1NC(=O)c1csc2c1CCC(C)C2 (stereo not given)	-80%	-2%	7%	?	50µM*
COCCn1c(SCC(=O)N(C)C2CCS(=O)(=O)C2)nc2ccccc2c1=O (stereo not given)	-2%	4%	-3%	14%	·
CC(=O)N1CCN(C(=O)COC(=O)c2oc3ccccc3c2C)CC1	20%	·	-8%	-19%	-9%
CCOC(=O)c1c(C)[nH]c(C)c1S(=O)(=O)N1CCC(C(=O)Nc2ccccc2CC)CC1	·	·	·	·	0%
O=S(=O)(CCSc1ccccn1)c1nc2ccccc2s1	?	-114%	21%	1.7µM*	0.79µM*
COc1ccc(C(=O)NNC(=O)c2ccccc2[N+](=O)[O-])cc1	122%	6%	33%	13µM*	3%
COc1cc(CN2CC(=O)N(c3ccc(C)c(Cl)c3)C2=S)cc(OC)c1OC	2.1µM*	5%	-3%	-1%	1%
COCCn1c(C)cc(C(=O)COC(=O)c2ccc([N+](=O)[O-])o2)c1C	34%	·	-21%	2%	35µM*
COc1ccc(-c2nc3nc(C)cc(Nc4ccc(C(C)=O)cc4)n3n2)cc1	·	·	·	·	-1%
CCC1=NN(C(=O)c2ccc(C)cc2)C(O)(c2ccc(Br)cc2)C1 (stereo not given)	11%	-15%	24%	13µM*	-4%
O=C(CN1C(=O)c2ccccc2S1(=O)=O)c1ccc2c(c1)OCCCO2	?	5%	11%	1.5µM*	0%
c1ccc(CCn2nnnc2C(c2cccnc2)N2CCN(c3nc4ccccc4s3)CC2)cc1 (stereo not given)	13µM*	-106%	-4%	7%	0%
O=C(c1ccc([N+](=O)[O-])o1)N1CCOCC1	?	·	-2%	3.3µM*	-24%
CCN(CC)S(=O)(=O)c1ccc(C)c(NC(=O)CNc2cccc(S(=O)(=O)N3CCCC3)c2)c1	12µM*	·	15%	-17%	1%
CCCCNC(=O)c1ccc2nc(CC)c(N(C)Cc3cccs3)n2c1	·	·	-5%	·	·
N#CC(=C=[N-])c1nc2ccccc2nc1-[n+]1cccc(NC(=O)c2cccs2)c1	-10%	-2%	-6%	-4%	40µM*
O=C1CC(N2CC2)C(=O)N1c1ccccc1 (stereo not given)	·	·	71%	·	·
O=C(C1=C(O)C(=O)N(Cc2cccnc2)C1c1ccccn1)c1cccs1 (stereo not given)	16%	4%	7%	9%	-10%
Cc1ccc(-c2cc3ncc4c(n3n2)-c2cc(Cl)ccc2OC4)cc1	·	·	·	·	-3%
CCOc1cccc(CNCCc2c(C)[nH]c3ccc(OC(F)(F)F)cc23)c1O	1.9µM*	8%	-5%	?	0%
O=C(NCC(c1ccccc1Cl)N1CCCC1)c1ccc(N2CCCC2=O)cc1 (stereo not given)	?	·	-20%	0%	5%
